We go through nine compounds from PubChem BioAssay (NCI).

Some test systems named below: SR leukemia; RPMI-8226 leukemia; OVCAR-8 ovarian; OVCAR-5 ovarian; OVCAR-4 ovarian; SK-OV-3 ovarian; IGROV1 ovarian; OVCAR-3 ovarian; HS 578T breast; NCI/ADR-RES ovarian; T-47D breast; BT-549 breast; MDA-MB-435 melanoma; SW-620 colon; MCF7 breast; HCT-116 colon; HCC-2998 colon; KM12 colon.
Holding throughout (test): NCI-60 one-dose screen, 48 h (100 = growth as untreated, 0 = no growth, -100 = all killed)
What all share (conditions): 10 µM unless noted

The structures appear in SMILES notation. About 83,000 compounds went through this panel and 20% of them were active in at least one assay; those are over-represented in the sample as a whole.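 Testing used 96-well plates and a 48-hour single-concentration exposure. Example: -40 means 40% of the starting cells died.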 Values without a mark were called inactive. Calls of active or inactive are those of the source. How the source made its calls: active means growth percent below 10; inactive means the rest.

In the case of `Cn1c2ccccc2c2c3c(c4c5ccccc5n(CCCCCC#N)c4c21)C(=O)N(O)C3=O`, the growth in the experiment on SR leukemia was 1.39% (active); in the experiment with RPMI-8226 leukemia, 0.134% (active); in the experiment on OVCAR-8 ovarian it was 27.5%; in the experiment with OVCAR-5 ovarian, 12.8%; in the experiment with OVCAR-4 ovarian, 28.4%; in the experiment on SK-OV-3 ovarian, 37.1%. Further, the growth with IGROV1 ovarian is 27.6%; in the experiment on OVCAR-3 ovarian, 6.92% (active); with HS 578T breast, 13%; in the experiment with NCI/ADR-RES ovarian it was 12.2%; in the experiment on T-47D breast, 17.4%; in the experiment with BT-549 breast it was 18.5%. Also, the growth in the experiment with MDA-MB-435 melanoma was 20.9%; in the experiment on SW-620 colon it was 14%; with MCF7 breast it was 7.79% (active); in the experiment on HCT-116 colon, -19.4% (active); in the experiment on HCC-2998 colon, 25.3%; in the experiment on KM12 colon, 16.6%.

With `CCOC(=O)c1c2ncccc2n2c(=O)n(-c3ccc(Cl)cc3)nnc12`, the growth in the experiment on SR leukemia was 91.4%; in the experiment with RPMI-8226 leukemia, 92.8%; in the experiment on OVCAR-8 ovarian, 57.1%; with OVCAR-5 ovarian it was 67.7%; in the experiment with OVCAR-4 ovarian, 84.6%; in the experiment with SK-OV-3 ovarian, 92.2%. For the same compound, the growth is 85.6% with IGROV1 ovarian; 95.2% in the experiment with OVCAR-3 ovarian; 93.9% in the experiment with HS 578T breast; 59.8% in the experiment with NCI/ADR-RES ovarian; 61.1% in the experiment on T-47D breast; 43.6% in the experiment on BT-549 breast. For the same compound, the growth is 49.7% in the experiment on MDA-MB-435 melanoma; 105% in the experiment with SW-620 colon; 76.6% in the experiment with MCF7 breast; 86.9% with HCT-116 colon; 90.3% with HCC-2998 colon; 70.7% in the experiment on KM12 colon.

As to `CN1/C(=C\C=C\C2=[N+](C)c3ccccc3C2(C)C)C(C)(C)c2ccccc21`, the growth is -32.8% (active) in the experiment with SR leukemia; -8.69% (active) with RPMI-8226 leukemia; 1.34% (active) with OVCAR-8 ovarian; 20.9% in the experiment on OVCAR-5 ovarian; 10.5% with OVCAR-4 ovarian; -2.66% (active) with SK-OV-3 ovarian. Also, the growth in the experiment on IGROV1 ovarian was 2.4% (active); in the experiment on OVCAR-3 ovarian, 2.1% (active); with HS 578T breast it was 23.4%; in the experiment with NCI/ADR-RES ovarian it was 14.3%; with T-47D breast, -9.24% (active); in the experiment with BT-549 breast, -17.7% (active). In addition, the growth with MDA-MB-435 melanoma was -48.9% (active); in the experiment on SW-620 colon, 8.18% (active); in the experiment on MCF7 breast, -2.53% (active); in the experiment with HCT-116 colon, 0.854% (active); in the experiment with HCC-2998 colon it was -60.8% (active); with KM12 colon it was -64.9% (active).

As for `CS(=O)(CCCCN=C=S)=NC(=O)c1c(F)c(F)c(F)c(F)c1F` (configuration not stated), the growth was 23.1% with SR leukemia; -3.75% (active) with RPMI-8226 leukemia; 97.3% in the experiment on OVCAR-8 ovarian; 100% with OVCAR-5 ovarian; 112% in the experiment with OVCAR-4 ovarian; 97.3% with SK-OV-3 ovarian. Moreover, the growth in the experiment on IGROV1 ovarian was 106%; in the experiment with OVCAR-3 ovarian, 102%; in the experiment on HS 578T breast, 88.7%; with NCI/ADR-RES ovarian it was 103%; in the experiment on T-47D breast, 44.2%; in the experiment with BT-549 breast, 97.1%. Further, the growth in the experiment with MDA-MB-435 melanoma is 99.1%; with SW-620 colon, 74.5%; with MCF7 breast, 12.8%; with HCT-116 colon it was 86.4%; in the experiment on HCC-2998 colon, 94%; in the experiment with KM12 colon, 54.2%.

On to `Oc1ccccc1/C=N/Nc1ccc2ccccc2n1`, for which the growth in the experiment on SR leukemia is 8.32% (active); in the experiment with RPMI-8226 leukemia, 35.2%; in the experiment with OVCAR-8 ovarian, 33.2%; with OVCAR-5 ovarian, 81%; with OVCAR-4 ovarian it was -0.697% (active); in the experiment with SK-OV-3 ovarian, 43%. Also, the growth is 28.1% with IGROV1 ovarian; 8.79% (active) in the experiment with OVCAR-3 ovarian; 79.3% in the experiment with HS 578T breast; 22.9% in the experiment with NCI/ADR-RES ovarian; 21.8% in the experiment on T-47D breast; 66.8% with BT-549 breast. The growth with MDA-MB-435 melanoma is 65.2%; in the experiment with SW-620 colon it was 34%; in the experiment on MCF7 breast it was -18% (active); with HCT-116 colon, 22.3%; with HCC-2998 colon, 68.6%; with KM12 colon it was 46.3%.

For `COc1ccc(-c2nn(-c3ccccc3)cc2/C=C/C(=O)OCc2cn(-c3ccc(F)c(Cl)c3)nn2)cc1`, the growth in the experiment with SR leukemia is 88.3%; with RPMI-8226 leukemia, 75.2%; in the experiment with OVCAR-8 ovarian, 80.1%; in the experiment on OVCAR-5 ovarian, 106%; in the experiment with OVCAR-4 ovarian, 66.9%; in the experiment with SK-OV-3 ovarian it was 85.3%. The growth in the experiment with IGROV1 ovarian is 86.2%; in the experiment with OVCAR-3 ovarian it was 68.2%; with HS 578T breast, 88%; in the experiment with NCI/ADR-RES ovarian it was 73.9%; in the experiment on T-47D breast, 48.3%; in the experiment with BT-549 breast, 101%. Moreover, the growth is 65.3% in the experiment on MDA-MB-435 melanoma; 100% with SW-620 colon; 71% in the experiment on MCF7 breast; 84.8% with HCT-116 colon; 98.7% in the experiment with HCC-2998 colon; 93.9% with KM12 colon.

As for `O=C(/C=C\c1cccc([N+](=O)[O-])c1)c1ccccc1`, the growth in the experiment on SR leukemia is 12.7%; with RPMI-8226 leukemia, 0.104% (active); in the experiment on OVCAR-8 ovarian, 74.1%; in the experiment on OVCAR-5 ovarian, 111%; in the experiment with OVCAR-4 ovarian it was 54.4%; in the experiment on SK-OV-3 ovarian, 115%. The growth is -53% (active) in the experiment on IGROV1 ovarian; -83% (active) with OVCAR-3 ovarian; 86.5% in the experiment on HS 578T breast; 83.6% with NCI/ADR-RES ovarian; -5.11% (active) in the experiment with T-47D breast; 90.1% in the experiment on BT-549 breast. For the same compound, the growth is 65.7% with MDA-MB-435 melanoma; -30.1% (active) with SW-620 colon; -9.56% (active) in the experiment on MCF7 breast; -68.3% (active) in the experiment with HCT-116 colon; 10.9% in the experiment on HCC-2998 colon; -49.7% (active) in the experiment on KM12 colon.

Take `Cc1ccccc1CCO`: the growth was 88.7% in the experiment with SR leukemia; 108% in the experiment on RPMI-8226 leukemia; 100% with OVCAR-8 ovarian; 95.9% in the experiment on OVCAR-5 ovarian; 106% with OVCAR-4 ovarian; 98% in the experiment on SK-OV-3 ovarian. Moreover, the growth in the experiment on IGROV1 ovarian was 95.4%; in the experiment with OVCAR-3 ovarian, 106%; in the experiment with HS 578T breast, 100%; with NCI/ADR-RES ovarian, 101%; with T-47D breast it was 96.9%; with BT-549 breast, 95.1%. Also, the growth was 108% with MDA-MB-435 melanoma; 94.7% in the experiment on SW-620 colon; 91.1% in the experiment on MCF7 breast; 93.6% in the experiment on HCT-116 colon; 92.6% with HCC-2998 colon; 109% in the experiment on KM12 colon.

Take `Cn1c2ccccc2c2c3c(c4c5ccccc5[nH]c4c21)C(=O)N(N)C3=O`: the growth in the experiment with SR leukemia is 5.54% (active); with RPMI-8226 leukemia, 57.2%; in the experiment with OVCAR-8 ovarian it was 66.7%; in the experiment on OVCAR-5 ovarian, 89.3%; in the experiment on OVCAR-4 ovarian, 73%; in the experiment on SK-OV-3 ovarian it was 74%. The growth was 72.7% in the experiment on IGROV1 ovarian; 69.6% in the experiment with OVCAR-3 ovarian; 79.5% in the experiment on HS 578T breast; 71.6% with NCI/ADR-RES ovarian; 30.9% in the experiment with T-47D breast; 46.6% with BT-549 breast. For the same compound, the growth in the experiment with MDA-MB-435 melanoma was 57.9%; in the experiment on SW-620 colon it was 44.7%; with MCF7 breast, 23.9%; in the experiment on HCT-116 colon, 40.7%; in the experiment with HCC-2998 colon, 74.4%; with KM12 colon, 62.8%.
